Screens from PubChem.
PAD4 FP inh: human PAD4 inhibitors, primary screen, biochemical, fluorescence polarization, 1536-well format. inhibition, % at 6.36 µM. 330,000 compounds, 0.41% hits. AID 485272, 2010. recombinant PAD4, RCA probe fluorescence polarization. Protein-arginine deiminase type-4 (Homo sapiens), Q9UM07;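 active = percent inhibition above a cutoff equal to the mean of all tested compounds plus 3 SD, cut at about 15% in these data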
Target sequence (Q9UM07 whole entry, looked up): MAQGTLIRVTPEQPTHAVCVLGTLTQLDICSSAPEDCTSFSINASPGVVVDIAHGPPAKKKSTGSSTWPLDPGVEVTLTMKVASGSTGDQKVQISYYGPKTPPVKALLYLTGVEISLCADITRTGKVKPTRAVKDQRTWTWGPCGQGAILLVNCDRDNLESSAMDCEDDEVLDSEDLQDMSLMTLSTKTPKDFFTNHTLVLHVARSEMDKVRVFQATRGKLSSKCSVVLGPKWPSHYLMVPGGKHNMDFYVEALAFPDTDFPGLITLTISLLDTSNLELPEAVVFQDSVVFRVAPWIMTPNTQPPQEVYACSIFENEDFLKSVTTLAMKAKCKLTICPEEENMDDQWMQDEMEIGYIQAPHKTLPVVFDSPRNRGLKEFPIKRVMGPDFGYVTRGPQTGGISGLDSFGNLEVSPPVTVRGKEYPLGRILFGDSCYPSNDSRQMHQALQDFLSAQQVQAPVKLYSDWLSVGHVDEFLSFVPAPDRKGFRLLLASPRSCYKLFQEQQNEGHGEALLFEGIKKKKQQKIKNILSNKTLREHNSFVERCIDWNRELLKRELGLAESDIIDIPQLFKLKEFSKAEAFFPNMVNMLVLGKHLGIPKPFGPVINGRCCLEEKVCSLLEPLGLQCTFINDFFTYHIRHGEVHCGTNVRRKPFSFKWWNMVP
EBNA-1 inhibitor: EBNA-1 DNA-binding inhibitors, primary screen, biochemical, fluorescence polarization; inhibition, % at 14.8 µM; 300,000 compounds, 0.34% hits; in the data active = inhibition above about 28%
ZTA counter: blocks Epstein-Barr virus ZTA, an EBNA-1 counter-screen; inhibition, % at 11 µM; 320,000 compounds, 0.15% hits; P03206; ZTA-DNA binding, fluorescence polarization; AID 2234; in the data active = inhibition above about 33%
GSTO1 counter: inhibitors of recombinant GSTO1, primary screen, counter-screen for RBBP9 inhibitor project, biochemical, fluorescence polarization | AID 1974, 2009 | 300,000 compounds, 1.1% hits | activity-based probe fluorescence polarization | Glutathione S-transferase omega-1 (Homo sapiens), P78417 | inhibition, % at 5.96 µM;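 active = inhibition above the campaign mean inhibition plus 3 SD, cut at about 35% in these data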
LYPLA2 inh: LYPLA2 inhibitors, primary screen, counter-screen for PME1 inhibitor project, biochemical, fluorescence polarization, FP-Rh probe ABPP; recombinant LYPLA2; inhibition, % at 5.9 µM; 320,000 compounds, 0.38% hits; AID 2177, 2009;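 active = inhibition above the screen-wide mean plus 3 SD, limit set per campaign, cut at about 26% in these data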
LYPLA1 counter: LYPLA1 inhibitors, primary screen, counter-screen for PME1 inhibitor project, biochemical, fluorescence polarization, FP-Rh probe ABPP; recombinant LYPLA1; 320,000 compounds, 0.16% hits; inhibition, % at 5.9 µM;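 active = inhibition above the mean of all tested compounds plus 3 SD, set per campaign, cut at about 14% in these data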;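 note: inhibitors block serine hydrolase probe labeling of LYPLA1 so polarization falls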
Zta DNA confirm: EBV Zta binding to ZRE DNA, inhibitors, confirmation, biochemical, fluorescence polarization, triplicate; shares compounds with ZTA counter; inhibition, % at 11.1 µM; 320 compounds, 30% hits; AID 2361, 2010;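 active = mean inhibition across triplicate runs above the hit threshold derived for the original primary screen, cut at about 33% in these data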
EBNA1 counter: EBNA-1 DNA-binding inhibition, counter-screen for ZTA inhibitor project, biochemical, fluorescence polarization; 320 tested, under 10 active; shares compounds with ZTA counter; inhibition, % at 14.8 µM; call rule not given here
Hits are given with their value; i = inactive; nt = no result given; + = active, no number. In the library only some 1.7% were active in any assay of this set; here they are far more common.

SMILES | PAD4 FP inh | EBNA-1 inhibitor | ZTA counter | GSTO1 counter | LYPLA2 inh | LYPLA1 counter | Zta DNA confirm | EBNA1 counter
CCOC1(OCC)N=C(N)C2(C#N)C(c3cccc(C)c3)C12C#N (stereo not drawn) | i | i | 67.3 | i | i | i | i | i
CCOC(=O)C1=C(COC(=O)COc2cc(C)ccc2C)NC(=O)NC1C (stereo not drawn) | i | i | i | i | i | i | nt | nt
COc1ccc(NC(=O)Cc2c(C)n(C(=O)c3ccc(Cl)cc3)c3ccc(OC)cc23)cc1 | i | i | i | i | i | i | nt | nt
O=C1C(=Cc2ccc(Br)o2)C(=O)c2ccccc21 | i | i | 51.9 | i | i | i | 50.7 | i
Cc1cccc(CN2C(=O)/C(=C\c3ccc(C(=O)NCCCN4CCN(C)CC4)cc3)Oc3ccccc32)c1 | i | i | 69.7 | i | i | i | 49.8 | i
Cn1c(CCN2CCN(c3ccccn3)CC2)nc2cc(NC(=O)COc3ccc([N+](=O)[O-])cc3)ccc21 | i | i | 38.3 | i | i | i | i | i
O=C(COc1ccccc1/C=C\c1[nH]c(=O)[nH]c(=O)c1[N+](=O)[O-])Nc1ccccc1 | i | i | 48.4 | i | i | i | 71.6 | i
CCCCn1c(N)c(N(CCOC)C(=O)CCCc2nc3ccccc3c(=O)[nH]2)c(=O)[nH]c1=O | i | i | 136.5 | i | i | i | i | i
O=[N+]([O-])c1ccc(COc2cccc(CNc3ccc(F)cc3)c2)cc1 | i | i | i | i | i | i | nt | nt
CCOc1ccc(NC(=O)CN(C)C(=O)CCNC(=O)c2ccco2)cc1OCC | i | nt | i | nt | i | i | nt | nt
COc1cc2nc(N(CCCN(C)C)C(=O)c3ccc(S(=O)(=O)N4CCc5ccccc54)cc3)sc2cc1OC | i | i | 49.6 | i | i | i | 55.7 | i
Cc1ccc(P(=O)(CO)c2ccc(C)cc2)cc1 | i | i | i | i | i | i | nt | nt
Cc1cnc(C(=O)OCc2ccc(C#N)cc2)cn1 | i | i | i | i | i | i | nt | nt
CSc1ccccc1OCc1cc(C(=O)N2CCSCC2)no1 | i | i | i | i | i | i | nt | nt
CN1CCc2c(sc3c2C(=O)NC(c2ccccn2)N3)C1 (stereo not drawn) | i | i | 40.3 | i | i | i | i | i
CCOc1cc(/C=C2\CCCc3c2nc2ccccc2c3C(=O)O)ccc1OC | i | i | i | i | i | i | nt | nt
O=C(NCc1ccccn1)c1cccc(S(=O)(=O)Nc2ccccc2Cl)c1 | i | nt | i | nt | i | i | nt | nt
CCOc1cc(/C=C\c2[nH]c(=O)[nH]c(=O)c2[N+](=O)[O-])ccc1OC(C)CC (stereo not drawn) | i | i | 38.6 | i | i | i | 42.7 | i
COCCNC(=O)c1cc(-c2ccccc2)nn1CC1CC(c2cccnc2)=NO1 (stereo not drawn) | i | i | + | i | i | i | i | i
CS(=O)(=O)c1ccc(Cl)c(NC(=O)c2cccc(-n3cnnn3)c2)c1 | i | i | i | i | i | i | nt | nt
CCOc1ccc(N2C(=O)/C(=C/c3ccccc3)N=C2SC)cc1 | i | i | 41.6 | i | i | i | i | i
COc1cc(NC(=O)C2=C(N3CCOCC3)/C(=C\c3ccc(N(C)C)cc3)CCC2)cc(OC)c1OC | i | i | 100.5 | i | i | i | i | i
N#C/C(=C\c1ccco1)c1nc2ccccc2s1 | i | i | i | i | i | i | nt | nt
Cc1ccc(Cn2nnc3c(=O)n(CC(=O)NCc4ccccc4)cnc32)cc1 | i | i | i | i | i | i | nt | nt
N#Cc1cccc(NS(=O)(=O)c2ccc(S(=O)(=O)N3CCOCC3)cc2)c1 | i | nt | i | nt | i | i | nt | nt
SMILES | PAD4 FP inh | EBNA-1 inhibitor | ZTA counter | GSTO1 counter | LYPLA2 inh | LYPLA1 counter | Zta DNA confirm | EBNA1 counter
COc1cccc2c(Nc3ccccc3C)cc(C)nc12 | i | i | i | i | i | i | nt | nt
CCN(CC)c1ccc(/C=C/c2ccc3ccc(OC)cc3[n+]2CC)cc1 | i | i | 50.1 | i | i | i | i | i
Cc1cc(=O)n2c(C(=O)Nc3ccc(C)c(C)c3)c(C(=O)Nc3ccccc3)sc2n1 | i | i | 53.2 | i | i | i | i | 78.2
Cc1ccccc1NC(=O)Cn1nnc2sc3c(c2c1=O)CC(C)(C)OC3 | i | i | i | i | i | i | nt | nt
COc1ccc(CNC(=O)CNC(=O)c2ccc(Br)o2)cc1OC | i | i | i | i | i | i | nt | nt
COc1cccc(C2C(C#N)=C(N)OC(C(C)(C)C)=C2C#N)c1 (stereo not drawn) | i | i | i | i | i | i | nt | nt
CCOc1ccc(/C=C2\SC(=S)NC2=O)cc1OC | i | i | i | i | i | i | nt | nt
CCOC(=O)c1c(CSc2ccc(CC)cc2)oc2ccc(O)c(CN(C)C)c12 | i | i | 33.7 | i | i | i | i | i
Cc1cc(C)nc(NC(=O)NS(=O)(=O)Nc2ccc(Br)cn2)n1 | i | i | 33.1 | i | i | i | i | i
O=C(Nc1cccc(-c2cn3ccccc3n2)c1)c1cc2ccccc2oc1=O | i | i | 36.4 | i | i | i | 34.8 | i
CCOc1ccccc1N(C)S(=O)(=O)c1ccc2c(c1)CC(C)N2C(=O)C1CC1 (stereo not drawn) | i | i | i | i | i | i | nt | nt
Nc1c(O)ccc2c1C(=O)c1ccccc1C2=O | i | i | 40.5 | i | i | i | 34.5 | i
Cc1ccc(NC(=O)c2ccc(=O)[nH]c2)cc1S(=O)(=O)N1CCCCCC1 | i | nt | nt | nt | nt | nt | nt | nt
CCOC(=O)C1(Cc2ccccc2)CCN(Cc2cccn2-c2nccs2)CC1 | i | i | 34.1 | i | i | i | i | i
Cc1cc2c(cc1C)C(c1ccccc1Br)CC(=O)N2 (stereo not drawn) | i | i | 33.2 | i | i | i | i | i
N#C/C(=C/c1ccc(-c2cc(C(=O)O)cc(C(=O)O)c2)o1)c1nc2ccccc2s1 | i | i | 61.0 | i | i | i | i | i
CCN1CCN(Cc2ccc(NC(=O)c3cc(NC(=O)c4cc5cccc(OC)c5o4)cc(OC)c3)cc2C(F)(F)F)CC1 | i | i | 36.8 | i | i | i | i | i
Cc1ccc(NC(=O)CCNC(=O)c2ccco2)cc1F | i | i | i | i | i | i | nt | nt
